What all share (assay): MAPPIT interaction score (arbitrary units); higher = stronger binary interaction signal, active = hit call of the paper
One test has as its target CG10026. The following applies: MAPPIT configuration: N-N; pair source set: Finley_Y2H.
The next test has as its target CCT3. The following applies: MAPPIT configuration: N-N; pair source set: DPIM.
In the next test the target is CCT7. The following applies: MAPPIT configuration: N-N; pair source set: DPIM.
For another test, the target named is CAP. The following applies: MAPPIT configuration: N-N; pair source set: screen_1.
Another test concerns the target vlc. The following applies: MAPPIT configuration: N-C; pair source set: screen_3.
The target of another test is CG10013. Conditions: MAPPIT configuration: N-N; pair source set: DPIM.
In another test the target is CASK. The following applies: MAPPIT configuration: N-C; pair source set: screen_4.
A further test has as its target CG30324. The following applies: MAPPIT configuration: N-C; pair source set: screen_4.
Another test addresses stck. Conditions: MAPPIT configuration: N-C; pair source set: screen_3.
In a further test the target is CCT6. Conditions: MAPPIT configuration: N-N; pair source set: DPIM.
The target of a further test is Spt7. Conditions: MAPPIT configuration: N-N; pair source set: Curagen_high_conf.

A number with no mark means an inactive call.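 The calls were made as follows: active = MAPPIT score above the 99th percentile of random reference set scores in the same batch; inactive = at or below it.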
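Also: HEK293T cells with Epo stimulation, STAT-responsive firefly luciferase reporter, fold induction versus unstimulated cells divided by the larger fold induction of two negative controls lacking either bait or prey.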

B1: CG7218 (protein)
chain: MNATLNSAGGKRQLRFRGDVTGSRVEELHHQQQEEQKQKAPLAQDDVAATPTATPAAGSAQQRLQSGTAETCTNTFYDFFKVEMTRGYMLEHDEERYSARRQKIYSFMRIPRDLERFMVYGIMQCADSFLYIHTFLPVRFVMAVWALVSRTVARIFRLRSSGQRLLSPAEICDLLKGVIWMTVTLIMLLVDTNRVYHIIKSQSIIKLYIFYNMLEVGDRLLSAFGQDTIDALFWTATEPKNSKREHFGVLTHVLFTLIYVFLHSGLIMFQATCLNVAVNSNNKGLLTIMISNNFVELKGSVFKKFDKNNLFQLTCSDVRERFHLSVLLFIVVIQTMKEFDWSITQFCVMLPDCFAVLFTEILIDWVKHAFITRFNELPESIYREYTTSLAYDMTQTRQKHAFSDHSDLVARRMGFIPFPLAVVLIKAIYTAVSFENLAAWLLFLLAYLFAMGLRICLTICALGKACKLMKEHQTERNSSTPSSMTNVPVIGAAAPVSAAATGGQNHNNNNNNNNNSISIGSKPAQVTTLLTPPSAGHLDVSKNFSRTSIASTSTPKKAVSEQELDVTNSLELGATALFSNSDVDLDDVCLNEQVTNTNTSSAVQEVYQEQDLVRSQPDLMLLNNSGDGVTSAKAKKATQRLPKRTHKRSESEPGMPSMVEKGGAAGIAGGNQTTQL
Turning to B1, the MAPPIT interaction score in the test with CG10026 was 1.47.

B2: Lst8 (protein)
chain: MGDQQQLILATGGYDHTIKVWQAHTGNCIKTMRFVETSQVNALDRTPDKTRLAACGYQCIRLYDLESNCTAPVINFDGVQKNVTRLGFQEDGNWMFTAGEDHHVRIWDMIAAPPHCSRIFDCEAPVNAACLHPNQVEIAMGSQNGSVFLWDVKSERHERIVPEVDASIQDVAISPDGRYLAAANNKGNCYIWSLTSQDQKMSTLRPNRKIPAHSRYILRCKFSPDSRLLLTTSGDGTVCIWKTDDFSKWRELCIENYWVWDAAFSADSKWLFTASSDGIARLWKLQTKSSIRDYTGHTKAITALSFKDEIVGK
Consider B2, for which, in the test with CCT3, the MAPPIT interaction score is 0.335.

B3: CG4511 (protein)
chain: MANILENQLFTAAKTIEQQLDQQLDRLDNLDSDDLKVLREQRLREMKDLNNKKQEWLRNGHGTYTELADEKEFFEMSKKSPNIVCHFYRDSTERCKIVDMHLKILAAKHVEAKFCKVNAEKTPFLTQRLRIKVIPTIALVKDSKTKDFIVGFTDLGNCDDFATEMLEWRIAHSGAIDYKGDLMQPPDVKRKPFINRPQKTIRGGYDSDDSDIDLDD
Take B3: the MAPPIT interaction score in the test with CCT7 was 0.524.

B4: Vps28 (protein)
chain: MQEQSPELYEEVKLFRNAREREKYDNMADLYAIINTIQQLEKAYIRDCITPQEYTAACSKYLVQYKVAFKQVQCDEFPSVETFVKKFRLDCPAALERIREDRPITIRDDKGNTSKCIAEIVSLFITIMDKLRLQINTMDALQPDVKDLADNMNRLSLIPEDFDAKLKVEKWLGSLNEMQASDELSEGQVRQFLFDLESAYADFNKLLHSQ
Turning to B4, the MAPPIT interaction score with CAP was 1.33; with vlc it was 1.09.

B5: Ns1 (protein)
chain: MALKRLKTKKSKRLTGRLKHKIEKKVRDHNKKERRAAKKNPKKGSKKQKLIQIPNICPFKDDILKEVEEAKQRQEAERLARREAFKAEREQNKFKTLESMVEDADMRSTVHGIMHENDAQDQDEKKYKNAVTKEQSLKQYFKEFRKVIENADVVLEVVDARDPLGTRCNEVERAVRGAPGNKRLVLVLNKADLVPRENLNNWIKYFRRSGPVTAFKASTQDQANRLGRRKLREMKTEKAMQGSVCIGAELLMSMLGNYCRNKGIKTSIRVGVVGIPNVGKSSIINSLTRGRSCMVGSTPGVTKSMQEVELDSKIKLIDCPGIVFTSGGENSHAVLKNAQRVGDVKDPFTIAESVLKRASKEYFCTMYDITNYDTFEEFFAKKAARMGKFLKKGVPDVVAAARSVLNDWNTGKIKYCTQPPEVQEGQSVHISASIVHSEAREFDVENFESMETEILEHCAVKTDDIMEITSTGPLEIRQPREEAEPADKITASLVIDEKEKPAKGRKRKLDEEKEKVDPSLLLEENQSLNKGIKQMQKLKKKQNVRNEKKISKITDVLDSFSLGPSSSKAEKYDFDEDYVIE
Take B5: in the test with CG10013, the MAPPIT interaction score is -0.155.

B6: Mlp60A (protein)
chain: MPFVPVETPKCPACGKSVYAAEERVAGGYKFHKTCFKCSMCNKALDSTNCTEHEKELFCKNCHGRKYGPKGYGFGGGAGCLSTDTGAHLNRE
Regarding B6, the MAPPIT interaction score with CASK is 1.2; with CG30324, 3.25; with stck, 4.22 (active).

B7: CG8230 (protein)
chain: MGINVSRTADLGSNQWLQRFVGRQHIAHDDEAFWNGLLNYNIVLPENSQDQLNLDSRLEALCQSFIGNNLKTGNFGSLVTVFLEKTSELLSLSDQESNMHVWQTFNALFIIRSLVKYINETGSEFQLLQHFEAMPNAELLQAALEQQQQTPAESATIAMEATEQSAAAAVPVIVDGSKFETFIDALVNLIVVIPVKEFTYHLHLEAVNMLITLLSVHLFAQQPTDKSIVFRTVFKCQHANVLMSALLHFVARIVEVPHTMFGSSSAGSFVFGIAESLLSIFTFRKQPDILKAGQAAGGGELSQRFRTHYPLANQSLLLILILTNHCTAQDNAYRTSLFSCADSKDSPKQGAVSFQIDFSAVYETLCTIVTIDQATLLLYLLLHRNERFYRFVMQQQDLEQLVIPILQTLYNAPDSNSHHIYMSLIVLLILSEDEGFNKNVHTIMLKNITWYTERTISEISLGGILILIVIRTIQYNMLKMRDKYLHTNCLAALANMSGHFRALHPYVAQRLVSLFETLARKHTRLDAQLKEPADSAVFVNVSTTPEDMLQDLSVLEEVLRMVLEILNSCLTNQLVYCPNLVYTLLYKRSVFEGFRSHHAFQDVIQNIDMVVGFFSSRLQRVQEQRGELGVNEVLEVISKGASQWSSDRLRKFPDLKFKYVEEDAPEEFFIPYVWTLVCKYGCVHFSSESIKSVTTDIAC
As for B7, the MAPPIT interaction score with CCT6 is 3.15 (active); in the test with Spt7, -0.0669.
